{"source": "PubChem BioAssay AID1159580", "about": "(chemical genetic matrix, 2015)", "experiment": "chemical genetic growth profiling, strain panel (AID 1159580);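 further: tested at 20 µM; growth read once vehicle control cultures reached saturation at 30 °C; 1 = growth at the plate median or of vehicle wells; lower values mean less growth of the strain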", "settings": "S. cerevisiae deletion strains, growth OD", "note": "Among all 5,500 compounds or so, about 2,000 (36%) were called active. Not shown: some 18% with an inconclusive outcome. Some of the results follow. Unmarked numbers belong to inactive results. No stated cut-off is given here; in the data, active means normalized growth mostly below about 0.91 (no sharp cut-off); inconclusive means no clear call, values can overlap the other calls; inactive means mostly above about 0.92."}
{"compound": "CC(C)=CCC/C(C)=C/CC/C(C)=C/CC/C(C)=C/CC/C(C)=C/CC/C(C)=C/CC/C(C)=C/CC/C(C)=C/CC/C(C)=C/CO", "values": [{"measurement": "normalized growth", "setting": "locus YAL021C, strain ccr4, active compounds read low", "value": 0.988}, {"measurement": "normalized growth", "setting": "locus YAL026C, strain drs2, active compounds read low", "value": 1}, {"measurement": "normalized growth", "setting": "locus YAL030W, strain snc1, active compounds read low", "value": 0.993}, {"measurement": "normalized growth", "setting": "locus YBL061C, strain skt5, active compounds read low", "value": 0.988}, {"measurement": "normalized growth", "setting": "locus YBR009C, strain hhf1, active compounds read low", "value": 0.995}, {"measurement": "normalized growth", "setting": "locus YBR023C, strain chs3, active compounds read low", "value": 1}, {"measurement": "normalized growth", "setting": "locus YBR171W, strain sec66, active compounds read low", "value": 1}, {"measurement": "normalized growth", "setting": "locus YBR231C, strain swc5, active compounds read low", "value": 0.986}, {"measurement": "normalized growth", "setting": "locus YBR279W, strain paf1, active compounds read low", "value": 0.966}, {"measurement": "normalized growth", "setting": "locus YCL011C, strain gbp2, active compounds read low", "value": 0.985}, {"measurement": "normalized growth", "setting": "locus YCL016C, strain dcc1, active compounds read low", "value": 0.99}, {"measurement": "normalized growth", "setting": "locus YCL061C, strain MRC1, active compounds read low", "value": 0.994}, {"measurement": "normalized growth", "setting": "locus YCL069W, strain vba3, active compounds read low", "value": 0.99}, {"measurement": "normalized growth", "setting": "locus YCR088W, strain abp1, active compounds read low", "value": 0.988}, {"measurement": "normalized growth", "setting": "locus YDL005C, strain med2, active compounds read low", "value": 0.992}, {"measurement": "normalized growth", "setting": "locus YDL040C, strain nat1, active compounds read low", "value": 0.992}, {"measurement": "normalized growth", "setting": "locus YDR001C, strain nth1, active compounds read low", "value": 0.99}, {"measurement": "normalized growth", "setting": "locus YDR069C, strain doa4, active compounds read low", "value": 1.01}, {"measurement": "normalized growth", "setting": "locus YDR137W, strain rgp1, active compounds read low", "value": 1.01}, {"measurement": "normalized growth", "setting": "locus YDR159W, strain sac3, active compounds read low", "value": 1.1}, {"measurement": "normalized growth", "setting": "locus YDR195W, strain ref2", "value": 0.997}, {"measurement": "normalized growth", "setting": "locus YDR297W, strain sur2, active compounds read low", "value": 0.99}, {"measurement": "normalized growth", "setting": "locus YDR334W, strain swr1, active compounds read low", "value": 1.01}, {"measurement": "normalized growth", "setting": "locus YDR335W, strain msn5, active compounds read low", "value": 1}, {"measurement": "normalized growth", "setting": "locus YDR392W, strain spt3, active compounds read low", "value": 1.11}, {"measurement": "normalized growth", "setting": "locus YEL003W, strain gim4, active compounds read low", "value": 1}, {"measurement": "normalized growth", "setting": "locus YEL037C, strain rad23, active compounds read low", "value": 1.02}, {"measurement": "normalized growth", "setting": "locus YEL061C, strain CIN8 (second series), active compounds read low", "value": 0.998}, {"measurement": "normalized growth", "setting": "locus YER015W, strain faa2, active compounds read low", "value": 0.995}, {"measurement": "normalized growth", "setting": "locus YER016W, strain bim1, active compounds read low", "value": 0.991}, {"measurement": "normalized growth", "setting": "locus YER111C, strain swi4, active compounds read low", "value": 0.996}, {"measurement": "normalized growth", "setting": "locus YER155C, strain BEM2 (second series), active compounds read low", "value": 1.01}, {"measurement": "normalized growth", "setting": "locus YFR010W, strain ubp6, active compounds read low", "value": 1.01}, {"measurement": "normalized growth", "setting": "locus YGL167C, strain pmr1, active compounds read low", "value": 1}, {"measurement": "normalized growth", "setting": "locus YGL173C, strain kem1, active compounds read low", "value": 0.998}, {"measurement": "normalized growth", "setting": "locus YGL227W, strain vid30, active compounds read low", "value": 0.983}, {"measurement": "normalized growth", "setting": "locus YGL240W, strain doc1, active compounds read low", "value": 1.03}, {"measurement": "normalized growth", "setting": "locus YGL253W, strain hxk2, active compounds read low", "value": 0.983}, {"measurement": "normalized growth", "setting": "locus YHR013C, strain ard1, active compounds read low", "value": 0.987}, {"measurement": "normalized growth", "setting": "locus YHR027C, strain rpn1, active compounds read low", "value": 0.986}, {"measurement": "normalized growth", "setting": "locus YHR030C, strain SLT2, active compounds read low", "value": 1.02}, {"measurement": "normalized growth", "setting": "locus YHR079C, strain IRE1, active compounds read low", "value": 1.01}, {"measurement": "normalized growth", "setting": "locus YHR142W, strain chs7, active compounds read low", "value": 0.983}, {"measurement": "normalized growth", "setting": "locus YJL092W, strain hpr5, active compounds read low", "value": 1}, {"measurement": "normalized growth", "setting": "locus YJL095W, strain BCK1 (second series), active compounds read low", "value": 0.992}, {"measurement": "normalized growth", "setting": "locus YJL095W, strain BCK1, active compounds read low", "value": 1.01}, {"measurement": "normalized growth", "setting": "locus YJL115W, strain asf1, active compounds read low", "value": 0.989}, {"measurement": "normalized growth", "setting": "locus YJL129C, strain trk1, active compounds read low", "value": 0.961}, {"measurement": "normalized growth", "setting": "locus YJL154C, strain vps35, active compounds read low", "value": 0.995}, {"measurement": "normalized growth", "setting": "locus YJL164C, strain tpk1, active compounds read low", "value": 0.989}, {"measurement": "normalized growth", "setting": "locus YJL166W, strain qcr8, active compounds read low", "value": 0.991}, {"measurement": "normalized growth", "setting": "locus YJL187C, strain SWE1, active compounds read low", "value": 1}, {"measurement": "normalized growth", "setting": "locus YJR066W, strain TOR1, active compounds read low", "value": 0.975}, {"measurement": "normalized growth", "setting": "locus YKL160W, strain elf1, active compounds read low", "value": 0.996}, {"measurement": "normalized growth", "setting": "locus YKR026C, strain gcn3, active compounds read low", "value": 1}, {"measurement": "normalized growth", "setting": "locus YKR091W, strain srl3, active compounds read low", "value": 0.989}, {"measurement": "normalized growth", "setting": "locus YLL001W, strain dnm1, active compounds read low", "value": 0.976}, {"measurement": "normalized growth", "setting": "locus YLL026W, active compounds read low", "value": 0.995}, {"measurement": "normalized growth", "setting": "locus YLL041C, strain sdh2, active compounds read low", "value": 0.996}, {"measurement": "normalized growth", "setting": "locus YLR027C, strain aat2, active compounds read low", "value": 1.03}, {"measurement": "normalized growth", "setting": "locus YLR113W, strain HOG1, active compounds read low", "value": 0.971}, {"measurement": "normalized growth", "setting": "locus YLR221C, strain rsa3, active compounds read low", "value": 0.965}, {"measurement": "normalized growth", "setting": "locus YLR258W, strain gsy2, active compounds read low", "value": 0.992}, {"measurement": "normalized growth", "setting": "locus YLR262C, strain YPT6 (second series), active compounds read low", "value": 1.01}, {"measurement": "normalized growth", "setting": "locus YLR320W, strain mms22, active compounds read low", "value": 0.992}, {"measurement": "normalized growth", "setting": "locus YLR342W, strain FKS1, active compounds read low", "value": 0.993}, {"measurement": "normalized growth", "setting": "locus YLR357W, strain rsc2, active compounds read low", "value": 1.12}, {"measurement": "normalized growth", "setting": "locus YLR370C, strain arc18, active compounds read low", "value": 0.995}, {"measurement": "normalized growth", "setting": "locus YLR384C, strain iki3, active compounds read low", "value": 0.994}, {"measurement": "normalized growth", "setting": "locus YML120C, strain ndi1, active compounds read low", "value": 0.99}, {"measurement": "normalized growth", "setting": "locus YMR058W, strain fet3, active compounds read low", "value": 1.05}, {"measurement": "normalized growth", "setting": "locus YMR125W, strain sto1, active compounds read low", "value": 0.984}, {"measurement": "normalized growth", "setting": "locus YMR129W, active compounds read low", "value": 0.99}, {"measurement": "normalized growth", "setting": "locus YMR205C, strain PFK2, active compounds read low", "value": 0.982}, {"measurement": "normalized growth", "setting": "locus YMR231W, strain pep5, active compounds read low", "value": 1}, {"measurement": "normalized growth", "setting": "locus YNL071W, strain lat1, active compounds read low", "value": 0.992}, {"measurement": "normalized growth", "setting": "locus YNL183C, strain NPR1, active compounds read low", "value": 0.943}, {"measurement": "normalized growth", "setting": "locus YNL209W, strain ssb2, active compounds read low", "value": 0.991}, {"measurement": "normalized growth", "setting": "locus YNL248C, strain rpa49, active compounds read low", "value": "1.16 [resistant] (active)"}, {"measurement": "normalized growth", "setting": "locus YNL322C, strain KRE1 (second series), active compounds read low", "value": 0.982}, {"measurement": "normalized growth", "setting": "locus YNR049C, strain mso1, active compounds read low", "value": 1.02}, {"measurement": "normalized growth", "setting": "locus YOR001W, strain rrp6, active compounds read low", "value": 1.03}, {"measurement": "normalized growth", "setting": "locus YOR070C, strain gyp1, active compounds read low", "value": 0.986}, {"measurement": "normalized growth", "setting": "locus YOR080W, strain dia2, active compounds read low", "value": 1}, {"measurement": "normalized growth", "setting": "locus YOR083W, strain WHI5, active compounds read low", "value": 0.977}, {"measurement": "normalized growth", "setting": "locus YOR106W, strain vam3, active compounds read low", "value": 0.969}, {"measurement": "normalized growth", "setting": "locus YOR231W, strain MKK1, active compounds read low", "value": 1}, {"measurement": "normalized growth", "setting": "locus YOR265W, strain rbl2, active compounds read low", "value": 1.01}, {"measurement": "normalized growth", "setting": "locus YOR270C, strain vph1, active compounds read low", "value": 1.12}, {"measurement": "normalized growth", "setting": "locus YOR290C, strain snf2, active compounds read low", "value": 1.08}, {"measurement": "normalized growth", "setting": "locus YPL051W, strain arl3, active compounds read low", "value": 1.02}, {"measurement": "normalized growth", "setting": "locus YPL078C, strain atp4, active compounds read low", "value": 0.996}, {"measurement": "normalized growth", "setting": "locus YPL106C, strain sse1, active compounds read low", "value": 1}, {"measurement": "normalized growth", "setting": "locus YPL240C, strain hsp82, active compounds read low", "value": 1}, {"measurement": "normalized growth", "setting": "locus YPL256C, strain CLN2, active compounds read low", "value": 1.01}]}
